Laboratory results: PubChem BioAssay (NCI)
The panel holds about 83,000 compounds, 20% with a hit somewhere; the sample as a whole holds those more often.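 96-well plates, one dose, 48 hours. Percent growth reported; active if below 10.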 Calls of active or inactive are those of the source.

The molecules below were run on HL-60(TB) leukemia (assay: NCI-60 one-dose screen, 48 h (100 = growth as untreated, 0 = no growth, -100 = all killed)). Conditions: 10 µM unless noted.

Row | Structure (SMILES) | growth
1 | COc1ccc(C(=O)C/C(=C\c2ccc(O)c(OC)c2)C(=O)NN)cc1 | 66.4% (inactive)
2 | Nc1nc(Cl)cc(=O)n1Cc1ccccc1 | 100% (inactive)
3 | O=C1NC(=O)C(=Cc2cn(Cc3ccccn3)c3ccccc23)C(=O)N1 | 101% (inactive)
4 | Cc1cc2c(-c3nc4ccccn4c3NC34CC5CC(CC(C5)C3)C4)c(O)c(O)cc2c(O)c1-c1c(C)cc2c(-c3nc4ccccn4c3NC34CC5CC(CC(C5)C3)C4)c(O)c(O)cc2c1O | 5.04% (active)
5 | COC(=O)C1=C(C(=O)ON)[C@@H]2C=C[C@@]1([C@@H](Cc1ccccc1)Nc1ccccc1)O2 | -3.29% (active)
6 | CCCCCCOc1ccc(/C=N/Nc2cc(C)nc3ccc(Cl)cc23)cc1 | 8.19% (active)
7 | CC(=O)N(C(C)=O)c1ccc(C)cc1 | 92.9% (inactive)
8 | C[C@]12CC[C@H]3[C@@H](CC=C4C[C@@H](O)CC[C@@]43C)[C@@H]1CC[C@@H]2C(=O)C/C=N/O | 78.9% (inactive)
9 | Cn1cc(-c2nnc(-c3cn(C)c4ncc(Br)cc34)o2)c2ccccc21 | 99% (inactive)
10 | CNC(=O)c1cc(COc2nnc(Nc3ccc(Cl)cc3)c3ccoc23)ccn1 | 120% (inactive)
11 | c1ccc2cc(C[n+]3ccn(CCCCCCCn4cc[n+](Cc5ccc6ccccc6c5)c4)c3)ccc2c1 | 32.9% (inactive)
12 | O=C1/C(=C/c2ccccn2)NC(=S)N1c1ccccc1Cl | 26.9% (inactive)
13 | CS(=O)(=O)N1CCc2c(-c3cnc(N)nc3)nc(N3CCOCC3)nc21 | 34.9% (inactive)
14 | NC(=O)c1cc(I)ccc1NC(=O)/C=C/c1ccccc1Cl | -34.5% (active)
15 | COc1ccc2cc(-c3ccc(C(=O)NN)c(C)n3)ccc2c1 | 104% (inactive)
16 | CC1(C)CC(=O)C2=C(C1)OC1=C(C(=O)CC(C)(C)C1)C2c1ccc(OCc2cn(-c3ccc(F)cc3F)nn2)cc1 | 42.2% (inactive)
17 | Cc1nc(NC(=S)Nc2ccc(F)cc2)sc1C(=O)NNC(=S)Nc1ccc(F)cc1 | 48.3% (inactive)
18 | COc1cc(C(C)c2ccc3c(ccn3C)c2)cc(OC)c1OC (configuration not stated) | -12.1% (active)
19 | C=C1C(=O)O[C@H]2[C@H]1CC/C(COC(=O)NCCCCCCCCNC(=O)OC/C1=C/CC[C@@]3(C)O[C@H]3[C@H]3OC(=O)C(=C)[C@@H]3CC1)=C\CC[C@@]1(C)O[C@@H]21 | -50.2% (active)

Row | Structure (SMILES) | growth
20 | CCN1C(=O)N(CC)C2C1NN=c1s/c(=C3\C(=O)N(C)c4ccccc43)c(=O)n12 (configuration not stated) | -13% (active)
21 | CCC(C)(CC)c1ccc(O)c(C)c1 | 105% (inactive)
22 | Cc1ccc(-n2nc(C(C)(C)C)cc2NC(=O)NCc2cc(F)ccc2Oc2ccc3c(cnn3CCO)c2)cc1 | -1.84% (active)
23 | Cc1ccc(-n2nc3c(c(C#N)c2=O)CC(c2ccccc2[N+](=O)[O-])C([N+](=O)[O-])=C3O)cc1 (configuration not stated) | 91.6% (inactive)
24 | CC(=O)c1cc(C(=O)c2ccc3c(c2)Sc2ccccc2N3)c2cc(C)ccn12 | 2.96% (active)
25 | CCCNC(=O)Oc1ccc(/C(=C(/C)Cc2ccc(OC)cc2)c2ccc(OCCN3CCCCC3)cc2)cc1 | 58.6% (inactive)
26 | CSc1nn(-c2ccccc2)c2ncnc(Oc3ccccc3)c12 | 109% (inactive)
27 | C[C@]12CC[C@@H]3c4ccc(O)c([N+](=O)[O-])c4CC[C@H]3[C@@H]1CC[C@@H]2NS(=O)(=O)c1ccc(C(F)(F)F)cc1 | -11.6% (active)
28 | CCN(C(=O)CN1CCN(c2cc3c(cc2F)c(=O)c(C(=O)O)cn3CC)CC1)c1nc(-c2ccccc2)cs1 | -39.2% (active)
29 | Cc1ccc(Nc2cc(C)nc(NCCCNc3ccnc4cc(Cl)ccc34)n2)cc1 | -73% (active)
30 | ClC1=C(Cl)C(Cl)=C(Cl)C1=Cc1ccccc1 | -8.87% (active)
31 | c1ccc2c(c1)oc1cc3c(cc12)nnc1cccn13 | 108% (inactive)
32 | Cc1ccc(NS(=O)(=O)c2ccc3c(c2)C(=O)CC(c2ccc(C(=O)C(C)C)cc2)N3)cc1C (configuration not stated) | 61.4% (inactive)
33 | O=C(Nc1ccc(Br)cc1)C1=NCCCCN1 | 98% (inactive)
34 | CC(C)Cn1cnc2c(=O)[nH]c(N)nc21 | 63.8% (inactive)
35 | COc1ccc(C(=O)COc2cccc(/C=C3\Oc4ccc5ccccc5c4C3=O)c2)cc1 | 90.7% (inactive)
36 | COc1cc2c(Nc3ccc(-c4ccc(N)cc4)cc3)ncnc2c(OC)c1OC | 11.7% (inactive)
37 | Cc1ccc(NC(=O)c2[nH]c(SCCN(C)C)nc2-c2ccc(F)cc2)cc1Nc1ccc2ncn(C)c(=O)c2c1 | 19.3% (inactive)
